Screening results from PubChem.
HCV inhibitor: qHTS Assay for Inhibitors of Hepatitis C Virus (HCV); Huh7.5.1 HCVcc-Cre infection, luciferase reporter, 44 h; Potency, µM (top dose mostly 41.8 µM), without a hit: at the top dose activity change, negative = inhibition, hits mostly inhibitors; 3.4% of 340,000 active; AID 651820, 2012; active means well fitted inhibition curve with a large enough effect; inconclusive means small, poorly fitted or top-dose-only effect, or another doubt; inactive means no such curve, though single readings can be large or run the other way; further: potency means the concentration at half of the fitted maximal effect; on the % scale 0 is the no-effect control and ±100 the full control effect
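Infectious HCV cell culture screen: compound-treated cells (1,000/well, pre-plated 4 h) are infected with HCVcc-Cre at roughly 0.5 moi and grown 44 h. Infection is quantified by luciferase signal after 15 min substrate incubation at room temperature.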
Marburg entry inh: qHTS for inhibitors of binding or entry into cells for Marburg Virus; Marburg virus pseudotyped entry inhibition, cell reporter; Potency, µM (top dose mostly 37.8 µM), for inactives: top-dose activity change, negative = inhibition, hits mostly inhibitors; 1.8% of 300,000 active; AID 540276, 2011; calls by dose curve; tested in HEK293 cells; further: potency means the concentration at half of the fitted maximal effect; on the % scale 0 is the no-effect control and ±100 the full control effect
Shiga inhibitor: A qHTS for Small Molecule Inhibitors of Shiga Toxin | Vero cells, Shiga toxin protein synthesis inhibition reporter | 9.2% of 290,000 active | inhibition, % at 38.7 µM; in the data active means inhibition mostly above about 28%, no sharp cut-off; inactive means mostly below about 43%; further: 0% is about no effect
Cycloheximide cs: Cycloheximide Counterscreen for Small Molecule Inhibitors of Shiga Toxin; cell reporter, cycloheximide protein synthesis inhibition counterscreen; max response, %; 12% of 300,000 active; AID 2314, 2010; in the data active means max response mostly above about 13%, no sharp cut-off; inactive means mostly below about 14%; further: read at 38.3 µM for the half of the compounds with a filed dose; 0% is about no effect
FMDV antiviral: High Throughput Screening for Foot and Mouth Disease Virus Antivirals; FMDV antiviral cell-based qHTS; Potency, µM (series often up to 57.9 µM), for the others: at the highest dose activity change, negative = inhibition, most hits filed as inhibitors; 1.2% of 410,000 active; calls by dose curve; tested in HEK293T cells; further: read-out not given here; potency means the concentration at half of the fitted maximal effect; on the % scale 0 is the no-effect control and ±100 the full control effect; nearly all actives have a fitted effect of over 45% in size
LASV entry inh: qHTS for Inhibitors of binding or entry into cells for Lassa Virus; 1.2% of 300,000 active; Potency, µM (highest dose often 37.9 µM), without a hit: at the top dose activity change, negative = inhibition, hits mostly inhibitors; Lassa virus pseudotype entry inhibition, cell reporter; AID 540256, 2011; calls by dose curve; tested in HEK293 cells; further: potency means the concentration at half of the fitted maximal effect; on the % scale 0 is the no-effect control and ±100 the full control effect; nearly all actives have a fitted effect of over 50% in size
* = called active by the depositor; ? = inconclusive; / = not tested or not shown; [ ] = another dose, or the depositor's remark. Shown are actives, neighbours in structure and some others; about 13% of the full set was active somewhere.

SMILES	HCV inhibitor	Marburg entry inh	Shiga inhibitor	Cycloheximide cs	FMDV antiviral	LASV entry inh
Cc1ccc2c(c1)N(S(=O)(=O)c1cc(-c3onc(C)c3C)ccc1C)CCO2	5µM*	14%[46.1 µM]	-2	-1	?	?
O=C(Nc1ccc(Cl)cn1)Nc1ccccc1F	?	?	53*	18	58%	3%
COc1ccccc1OCCn1nc2ccccc2c1OC	/	/	/	/	3%	/
C=CCNc1ncnc2c1[nH]c1ccccc12	11µM*	-24%	13	10*	?	-13%
COc1ccc(C)cc1-n1nnnc1SCn1nnc2ccccc2c1=O	?	-25%	-4	-2	-16%	?
CCOc1ccc(CCNC(=O)CCSCc2cccc(Cl)c2)cc1OCC	/	/	/	/	-2%	7%[46.1 µM]
Cn1c(=O)n(C/C=C/c2ccccc2)c(=O)c2c1nc1n2CCCN1c1ccc(F)cc1	11µM*	?	-6	2	?	?
O=C(Nc1cc(C(=O)N2CCN(c3ccccc3)CC2)ccc1Cl)c1cccs1	-41%	8%	/	/	-9%	?
CCn1cc(CNC(=O)CCc2ccc(OC)cc2)cn1	4%	-13%	-12	-3	6%	14%
Cc1cc(NC(=O)COC(=O)C2CCN(C(=O)c3ccc(Cl)cc3)CC2)no1	12%	-24%[46.1 µM]	-8	-5	-13%	1%
Nc1nc2ccc(O)cc2s1	-7%	3%	10	5	-8%	11%
CCOc1cccc2sc(NC(=O)c3ccc(Br)s3)nc12	?	/	-3	-2	0%	/
Cc1ccc(N/N=C2/CCCNC2=O)cc1	13%	5%	40	11	17%	-3%
CC=Cc1cc2c(c(=O)o1)C(=O)C(O)C(C)O2 (configuration not stated)	?	?	/	/	-61%	?
Cc1cc(/C=C2/NC(=O)N(Cc3ccccc3F)C2=O)c(C)n1C(C)C	?	?	28	5	1%	-20%
S=C(NCCCN1CCOCC1)N1CCN(c2nc(-c3ccccc3)cs2)CC1	?	?	10	2	?	?
COc1ccc(-c2csc(NC3=NCCCCC3)n2)cc1	?	?	108*	33*	2%	?
c1ccc(CN2CCOCC2)cc1	13%	-4%	-18	-5	/	1%
N#CCn1c(CCl)nc2ccccc2c1=O	4%	/	-24	-3	7.9µM*	/
O=C(COC(=O)c1ccccc1Br)Nc1ccc(F)cc1	-12%	/	98*	36*	82%	/
COc1ccc(CCNC(=O)CCCCC(=O)NCCc2ccc(OC)cc2)cc1	8%	/	/	-3	2%	/
Cc1nc(Nc2ccccc2Cl)sc1C(=O)Nc1ccccc1	?	-14%	22	19*	17%	8%
CCN(CC)C(=O)Oc1ccc2c(=O)c(-c3ccc(OC)cc3)c(C)oc2c1	/	-26%	10	18	?	-16%[14.3 µM]
O=C(CCN1CCCCO1)N1CCCC(N2CCN(c3ccc(F)cc3)CC2)C1 (configuration not stated)	-10%	/	-14	-1	-3%	/
CNc1nc(-c2ccc3c(c2)CCN3C(=O)c2ccccc2C)cs1	?	?	64*	34*	8%	?
Cc1ccc(C(=O)N2c3ccccc3CC2C)o1 (configuration not stated)	9%	?	92*	39*	25%	?
CCN(CC)C(C)C(=O)Nc1c2c(cc3c1CCC3)CCC2 (configuration not stated)	-26%	15µM*	-5	-6	-18%	-13%
COc1cccc(NC(=O)CCN2CCN(CCO)CC2)c1	/	/	/	/	-16%	6%[46.1 µM]
CCCC(=O)Nc1ccc(NC(=O)c2cccc(OC)c2)nc1	-13%	-1%[46.1 µM]	119*	33*	59%	-4%
